The source of these data is PubChem BioAssay (NCATS).

The structures appear in SMILES notation. Values joined by “and” are separate entries in the source; they are usually repeats but may differ in a detail not shown here. Equal entries are not always repeated. Records with an inconclusive call do not appear. Some structures have more than one record in an assay (separate samples or runs), and their calls can disagree. Active and inactive are the calls of the source. Unless noted, the call rests on the fitted dose curve; in most records, active means well fitted curve in the direction sought with a large enough effect; inconclusive means small, poorly fitted or top-dose-only effect, or another doubt; inactive means no such curve, though single readings can be large; an effect the other way counts as inactive or inconclusive.

Assay [1] concerns the target Cytochrome P450 3A4 (Homo sapiens) (UniProt P08684). Description: qHTS Assay for Inhibitors and Substrates of Cytochrome P450 3A4 (AID 884). Further: nearly all actives have a fitted effect of over 50% in size. Further: potency means the concentration at half of the fitted maximal effect. In outline:
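20 nM human CYP3A4 with 25 uM Luciferin-PPXE (at KM) in 200 mM KPO4, preincubated 10 min with compound; NADPH regeneration started a 60 min RT reaction. Luciferin detected by luminescence, normalized to 57 uM ketoconazole as full inhibition.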

Assay [2] in a line: Cell Viability - LYMP2-001 (AID 921).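 Further: series mostly up to about 92 µM; cells exposed to compound for 24 h at 37 °C; 0% = DMSO only and full inhibition = tetraoctylammonium bromide control wells; nearly all actives have a fitted effect of over 70% in size.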 The essentials: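 Steps: seed 2500 lymphoblastoid cells/well; 5 hr, 37 C; add compound; 24 hr, 37 C; CellTiter-Glo reagent, 30 min room temperature; read luminescence. Concentration-response modeled by Hill equation for AC50.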
A short description of assay [3]: Cell Viability - LYMP2-014 (AID 983).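 Further: cells exposed to compound for 24 h at 37 °C; nearly all actives have a fitted effect of over 50% in size.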 Further: potency means the concentration at half of the fitted maximal effect. In outline:
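LYMP2-014 human lymphoblastoid cells, 2500/well, treated 24 h at 37 C in complete medium; viability by CellTiter-Glo ATP luminescence after 30 min at room temperature. AC50 from Hill fits of qHTS concentration-response; tetraoctylammonium bromide positive control.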

The nature of assay [4]: qHTS assay for small molecule antagonists of peroxisome proliferator-activated receptor delta signaling (AID 588535; active means well fitted inhibition curve with a large enough effect in the signal ratio, with a control signal flat, not every such curve was filed as active; the % refers to the signal ratio; further: potency means the concentration at half of the fitted maximal effect;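 on max response: cells co-treated with a PPAR-delta agonist as stimulator during compound exposure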). The settings on record: HEK293T PPARd-UAS-bla, beta-lactamase FRET ratio, 18 h; 460 nm channel. In outline: (§1)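 Antagonist-mode beta-lactamase reporter (GeneBLAzer PPAR-delta-UAS-bla) in HEK293T cells, 2% charcoal/dextran FBS, 4000 cells/well. Compound titrations, 18 h at 37 C; CCF4 ratio read, IC50 and efficacy from Hill fits.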

In assay [5] the target is Peroxisome proliferator-activated receptor delta (Homo sapiens) (UniProt Q03181). The assay is described as above. In outline:
as §1

The target in assay [6] is Peroxisome proliferator-activated receptor gamma (Homo sapiens) (UniProt P37231). Description: qHTS assay for small molecule antagonists of peroxisome proliferator-activated receptor gamma signaling (AID 588537; active means well fitted inhibition curve with a large enough effect in the signal ratio, with a control signal flat, not every such curve was filed as active; the % refers to the signal ratio;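 further: reporter cells co-stimulated with 50 nM rosiglitazone agonist during compound treatment; % of control where 0% means no effect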). In outline: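 PPARγ-UAS-bla HEK293 cells (3000/well) in 1% charcoal/dextran-stripped FBS are treated with compound, then stimulated with 50 nM rosiglitazone for 16 h at 37 °C. Read-out is CCF4 β-lactamase fluorescence after 2 h at RT. IC50 comes from Hill fits normalised to rosiglitazone and DMSO.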
Peroxisome proliferator-activated receptor gamma (Homo sapiens), sequence (P37231 whole entry, looked up): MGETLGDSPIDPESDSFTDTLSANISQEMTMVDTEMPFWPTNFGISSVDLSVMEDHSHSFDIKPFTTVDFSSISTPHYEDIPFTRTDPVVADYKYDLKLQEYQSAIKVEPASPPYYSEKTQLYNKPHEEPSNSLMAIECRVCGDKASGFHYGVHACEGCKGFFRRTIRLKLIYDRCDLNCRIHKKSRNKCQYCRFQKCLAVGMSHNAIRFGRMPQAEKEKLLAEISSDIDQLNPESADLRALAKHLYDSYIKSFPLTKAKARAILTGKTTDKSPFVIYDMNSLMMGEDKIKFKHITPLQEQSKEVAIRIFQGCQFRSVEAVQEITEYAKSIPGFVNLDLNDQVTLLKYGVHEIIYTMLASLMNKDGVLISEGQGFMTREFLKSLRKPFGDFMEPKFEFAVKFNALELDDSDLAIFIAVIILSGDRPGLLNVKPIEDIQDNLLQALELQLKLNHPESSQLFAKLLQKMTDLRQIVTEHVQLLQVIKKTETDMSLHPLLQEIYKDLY

Assay [7] is described as follows: qHTS assay to identify small molecules that stimulate interleukin-8 (IL-8) secretion (AID 651758; active means well fitted activation curve with a large enough effect in the signal ratio; the % refers to the signal ratio; further: 0% is about no effect). The essentials: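 THP-1 cells (2000/well) exposed to compound 16 h at 37 C; secreted IL-8 then detected by HTRF with cryptate- and XL665-labelled anti-IL-8 antibody pair after 1-3 h at room temperature.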
Assay [8] concerns the target Peroxisome proliferator-activated receptor alpha (Homo sapiens) (UniProt Q07869). The assay can be described thus: qHTS assay for small molecule agonists of the peroxisome proliferator-activated receptor alpha (PPARalpha) signaling pathway (AID 651778). Further: % of control where 0% means no effect. The settings on record: PathHunter PPARalpha complementation, chemiluminescence, 6 h; max response: stronger effect = higher value. In outline:
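Enzyme-fragment complementation assay in which ligand-bound PPARalpha translocates and forms an active enzyme that generates chemiluminescence. Cells were plated overnight, exposed to compound for 6 hr at 37 C, and then given detection reagent for 60 min at room temperature.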

The nature of assay [9]: qHTS assay for cell viability of HEK293 cells (AID 743288). Further: on the % scale 0 is the no-effect control and ±100 the full control effect; nearly all actives have a fitted effect of over 50% in size. The conditions noted are these: ATP luminescence (CellTiter-Glo), 18 h; max response: stronger effect = lower value. The essentials:
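HEK293 parental, 2,000 cells/well; ≥5 h pre-incubation 37 C; pintool compound addition; 18 h, 37 C; CellTiter-Glo 30 min RT; luminescence read.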

Assay [10] addresses Mitogen-activated protein kinase 10 (Mus musculus) (UniProt Q61831). The assay can be described thus: JNK3 AlphaScreen Assay (AID 530; active means well fitted curve in either direction with a large enough effect, not every such curve was filed as active;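 further: kinase came from lysate of stimulated human HepG2 cells; signal reports phosphorylation of biotinylated GST-cJun 1-79 at Ser73 with 10 µM ATP; series mostly up to about 57 µM; on the % scale 0 is the no-effect control and ±100 the full control effect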). In outline: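 Pre-activated (IL-1β/TNFα) JNK3 in HepG2 lysates phosphorylates biotin-GST-cJun(1-79), 10 uM ATP; anti-phospho-cJun(Ser73) AlphaScreen read at room temperature, pH 7.6 Tris buffer. Compounds pre-incubated 15 min as titrations.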

A short description of assay [11]: Cell Viability - LYMP2-016 (AID 984).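 Further: cells exposed to compound for 24 hours at 37 °C; on the % scale 0 is the no-effect control and ±100 the full control effect; nearly all actives have a fitted effect of over 55% in size.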 In outline:
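Cells were seeded at 2500 per well and rested 5 hr before a 24 hr compound exposure at 37 C. Viability was then gauged as cellular ATP by luciferase luminescence, with AC50 values fitted to the Hill equation.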

The target of assay [12] is Glucocorticoid receptor (Homo sapiens) (UniProt P04150). The assay can be described thus: qHTS assay for small molecule antagonists of glucocorticoid receptor signaling (AID 588533; active means well fitted inhibition curve with a large enough effect in the signal ratio, with a control signal flat, not every such curve was filed as active; the % refers to the signal ratio;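 further: cells stimulated with 2 nM dexamethasone as agonist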; further: potency means the concentration at half of the fitted maximal effect). The essentials:
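Antagonist-mode qHTS: compound titrations added to GRE-bla HeLa cells, then dexamethasone 2 nM final; 18 h, 37 C. CCF4 FRET fluorescence normalized to dexamethasone and DMSO; IC50 from Hill fit.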

Assay [13] in a line: qHTS assay for small molecule agonists of the antioxidant response element (ARE) signaling pathway (AID 651741; active means well fitted activation curve with a large enough effect in the signal ratio; the % refers to the signal ratio; further: potency means the concentration at half of the fitted maximal effect; on activation: % of control where 0% means no effect). The essentials:
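CellSensor ARE-bla HepG2 cells (2,000/well) carrying ARE-driven beta-lactamase, exposed 16 h at 37 C. LiveBLAzer B/G FRET substrate added for 2 h at room temperature; fluorescence intensity read.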

The nature of assay [14]: Cell Viability - BJ (AID 421; calls by dose curve;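 further: potency means the concentration at half of the fitted maximal effect; cells exposed to compound for 40 hours at 37 °C before readout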). The settings on record: BJ fibroblast viability, qHTS. In outline:
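Cytotoxicity as drop in intracellular ATP (CellTiter-Glo, 20 min RT) after 40 hr compound exposure of BJ fibroblasts at 37 °C. Titrations scaled between DMSO and 100 uM tamoxifen, Hill-fitted for AC50.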

Assay [15] is described as follows: Cell Viability - LYMP2-013 (AID 970).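 Further: series mostly up to about 92 µM; cells exposed to compound for 24 h at 37 °C; 0% = DMSO only and full inhibition = tetraoctylammonium bromide control; nearly all actives have a fitted effect of over 55% in size.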 The essentials:
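Human lymphoblastoid LYMP2-013 cells, 2500/well, treated 24 h at 37 C in complete medium; viability as intracellular ATP by CellTiter-Glo luminescence after 30 min. AC50 from Hill fits of qHTS concentration-response.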

Assay [16] concerns the target Thyroid hormone receptor beta (Homo sapiens) (UniProt P10828). The assay can be described thus: qHTS assay for small molecule agonists of thyroid hormone receptor beta signaling (AID 588545; calls by dose curve;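 further: 0% = DMSO only and 100% = 10 nM T3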). In outline:
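Stimulation of a TR-driven beta-lactamase reporter was quantified in GripTite HEK 293 cells. Compound series ran for 18 hrs; curves were normalized to T3 and DMSO controls and fitted to yield EC50.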

Assay [17] can be described thus: qHTS assay for small molecule disruptors of the mitochondrial membrane potential - 5 hr assay (AID 651755; calls by dose curve; further: on the % scale 0 is the no-effect control and ±100 the full control effect; nearly all actives have a fitted effect of over 40% in size). In outline:
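HepG2 cells (2,000/well), attached overnight, exposed to compound 5 hr at 37C, then Mito-MPS dye 30 min. Fluorescence read for monomers (490/535 nm) and aggregates (540/590 nm).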

For assay [18], the target named is Bile acid receptor (Homo sapiens) (UniProt Q96RI1). The assay can be described thus: qHTS assay for small molecule antagonists of farnesoid X receptor signaling (AID 588526; calls by dose curve; further: on the % scale 0 is the no-effect control and ±100 the full control effect). In outline: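 Antagonist mode: titrated compounds tested against chenodeoxycholic acid stimulation (normalized to 50 uM CDCA and DMSO) in GeneBLAzer HEK293T cells for 16 h. Beta-lactamase read by CCF4 fluorescence; IC50 from Hill fits.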
Bile acid receptor (Homo sapiens), sequence (Q96RI1 whole entry, looked up): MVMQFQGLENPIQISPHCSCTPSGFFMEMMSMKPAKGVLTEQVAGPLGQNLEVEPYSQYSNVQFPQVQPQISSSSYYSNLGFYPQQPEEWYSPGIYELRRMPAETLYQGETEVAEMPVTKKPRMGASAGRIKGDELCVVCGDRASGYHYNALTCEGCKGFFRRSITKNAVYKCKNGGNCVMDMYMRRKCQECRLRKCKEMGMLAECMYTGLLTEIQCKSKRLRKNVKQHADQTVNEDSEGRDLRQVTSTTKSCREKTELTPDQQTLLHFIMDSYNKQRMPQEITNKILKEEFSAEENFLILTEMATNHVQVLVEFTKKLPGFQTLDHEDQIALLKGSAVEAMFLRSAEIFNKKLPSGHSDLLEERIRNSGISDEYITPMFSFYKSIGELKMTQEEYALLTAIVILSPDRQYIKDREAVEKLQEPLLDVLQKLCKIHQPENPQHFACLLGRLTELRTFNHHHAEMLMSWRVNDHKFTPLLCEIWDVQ

Assay [19] in a line: qHTS assay for small molecule activators of the nuclear factor-kappa B (NF-kB) signaling pathway (AID 651749; active means well fitted activation curve with a large enough effect in the signal ratio; the % refers to the signal ratio; further: series mostly up to about 77 µM; % of control where 0% means no effect). The conditions noted are these: NF-kB-bla ME-180 cells, beta-lactamase FRET ratio, 16 h; stronger effect = higher value. The essentials: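 NF-kB-bla ME-180 cells carrying a beta-lactamase reporter under an NF-kB response element, 2,000 cells/well, exposed to compound for 16 hr at 37C; FRET-based beta-lactamase fluorescence read-out of pathway activation.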

Glucocorticoid receptor (Homo sapiens), sequence (P04150 whole entry, looked up): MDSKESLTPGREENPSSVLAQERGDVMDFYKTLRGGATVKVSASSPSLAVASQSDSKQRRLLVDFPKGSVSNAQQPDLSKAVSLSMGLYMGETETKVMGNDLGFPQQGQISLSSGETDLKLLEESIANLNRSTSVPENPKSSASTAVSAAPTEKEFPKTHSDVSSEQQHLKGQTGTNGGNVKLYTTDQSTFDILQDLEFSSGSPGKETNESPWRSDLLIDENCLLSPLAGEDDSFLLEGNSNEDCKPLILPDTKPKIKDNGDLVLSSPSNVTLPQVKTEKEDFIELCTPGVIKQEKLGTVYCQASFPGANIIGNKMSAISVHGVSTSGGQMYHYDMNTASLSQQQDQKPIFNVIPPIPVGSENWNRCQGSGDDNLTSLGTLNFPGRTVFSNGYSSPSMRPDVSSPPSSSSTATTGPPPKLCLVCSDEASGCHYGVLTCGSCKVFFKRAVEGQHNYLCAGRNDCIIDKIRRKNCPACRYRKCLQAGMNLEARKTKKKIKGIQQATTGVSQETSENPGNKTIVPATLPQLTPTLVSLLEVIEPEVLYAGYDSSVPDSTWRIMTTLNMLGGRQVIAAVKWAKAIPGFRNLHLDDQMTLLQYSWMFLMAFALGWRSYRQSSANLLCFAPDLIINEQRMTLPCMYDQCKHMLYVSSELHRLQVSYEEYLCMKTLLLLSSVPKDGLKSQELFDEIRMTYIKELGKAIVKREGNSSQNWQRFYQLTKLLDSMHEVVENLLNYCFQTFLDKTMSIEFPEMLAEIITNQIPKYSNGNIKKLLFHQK
Peroxisome proliferator-activated receptor alpha (Homo sapiens), sequence (Q07869 whole entry, looked up, the tested form may be a part): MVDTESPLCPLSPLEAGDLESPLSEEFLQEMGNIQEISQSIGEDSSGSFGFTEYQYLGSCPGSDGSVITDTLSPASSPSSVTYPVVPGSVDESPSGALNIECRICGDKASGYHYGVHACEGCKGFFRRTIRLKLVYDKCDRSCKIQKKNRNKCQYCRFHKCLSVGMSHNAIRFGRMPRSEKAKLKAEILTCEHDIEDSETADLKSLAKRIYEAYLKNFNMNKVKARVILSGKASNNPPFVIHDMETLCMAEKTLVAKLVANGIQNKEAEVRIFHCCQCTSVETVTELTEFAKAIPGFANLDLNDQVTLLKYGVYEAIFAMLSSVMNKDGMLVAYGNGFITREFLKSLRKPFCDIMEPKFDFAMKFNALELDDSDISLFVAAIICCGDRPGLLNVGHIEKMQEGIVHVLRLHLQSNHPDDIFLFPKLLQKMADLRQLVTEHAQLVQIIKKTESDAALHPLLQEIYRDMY
Peroxisome proliferator-activated receptor delta (Homo sapiens), sequence (Q03181 whole entry, looked up): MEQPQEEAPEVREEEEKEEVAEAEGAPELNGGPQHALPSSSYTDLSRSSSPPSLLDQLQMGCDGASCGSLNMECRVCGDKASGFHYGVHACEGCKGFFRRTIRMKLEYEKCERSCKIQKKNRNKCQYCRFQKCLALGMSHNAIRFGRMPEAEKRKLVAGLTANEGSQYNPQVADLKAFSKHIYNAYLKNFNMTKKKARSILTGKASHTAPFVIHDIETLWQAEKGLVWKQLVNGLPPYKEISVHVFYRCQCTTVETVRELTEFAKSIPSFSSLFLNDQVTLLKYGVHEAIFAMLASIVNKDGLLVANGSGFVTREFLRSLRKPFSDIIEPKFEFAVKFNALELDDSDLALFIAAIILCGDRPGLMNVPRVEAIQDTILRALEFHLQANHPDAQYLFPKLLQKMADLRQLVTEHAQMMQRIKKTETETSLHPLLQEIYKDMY
Cytochrome P450 3A4 (Homo sapiens), sequence (P08684 whole entry, looked up): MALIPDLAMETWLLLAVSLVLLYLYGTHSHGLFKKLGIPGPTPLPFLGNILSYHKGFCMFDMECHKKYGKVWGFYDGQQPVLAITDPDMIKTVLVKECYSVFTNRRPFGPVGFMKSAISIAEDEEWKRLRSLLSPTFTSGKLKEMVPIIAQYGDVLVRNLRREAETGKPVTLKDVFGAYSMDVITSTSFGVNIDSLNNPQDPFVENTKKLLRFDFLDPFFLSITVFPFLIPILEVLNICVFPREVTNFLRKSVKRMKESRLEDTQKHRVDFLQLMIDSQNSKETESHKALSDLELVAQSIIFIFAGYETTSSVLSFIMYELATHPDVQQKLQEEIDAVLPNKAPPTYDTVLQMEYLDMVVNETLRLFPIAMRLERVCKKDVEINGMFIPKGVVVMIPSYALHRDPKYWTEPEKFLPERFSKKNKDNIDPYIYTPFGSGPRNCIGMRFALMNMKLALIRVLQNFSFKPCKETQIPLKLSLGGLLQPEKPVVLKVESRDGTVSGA
Thyroid hormone receptor beta (Homo sapiens), sequence (P10828 whole entry, looked up): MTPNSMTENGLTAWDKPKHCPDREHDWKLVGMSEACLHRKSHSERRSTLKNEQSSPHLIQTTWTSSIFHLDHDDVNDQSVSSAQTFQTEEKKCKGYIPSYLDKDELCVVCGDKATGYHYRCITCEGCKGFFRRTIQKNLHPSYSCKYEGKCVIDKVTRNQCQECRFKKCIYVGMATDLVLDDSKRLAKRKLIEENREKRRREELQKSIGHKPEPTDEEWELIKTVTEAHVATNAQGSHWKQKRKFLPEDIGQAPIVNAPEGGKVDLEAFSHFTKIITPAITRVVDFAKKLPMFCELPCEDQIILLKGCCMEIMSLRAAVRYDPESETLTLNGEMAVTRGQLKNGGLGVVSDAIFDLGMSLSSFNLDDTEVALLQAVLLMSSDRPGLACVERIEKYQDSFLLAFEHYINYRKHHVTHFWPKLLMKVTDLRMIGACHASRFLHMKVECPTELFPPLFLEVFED

For `CC1=CC(C)(C)Nc2ccccc21`, the Potency in assay [1] was 10 µM (active) and inactive. Besides, the Potency result in assay [2], in assay [3], in assay [5] and in assay [7] was “inactive” throughout. Further, the max response in assay [4] is 34.8% and 1.74%; in [8] it was 2.08% (inactive) and -3.28% (inactive); in assay [9], -4.28% (inactive) and -1.89% (inactive). Also, in [6], the call was inactive.

Consider `CCCCCCCCO`, for which the Potency entry in [10], in assay [1], in assay [11], in [12], in assay [5] and in [13] was “inactive” in each case. Moreover, the max response in assay [4] is -13.8% and 47.8%. Moreover, in [6], the call was inactive.

Take `c1ccc2c(c1)[nH]c1ccccc12`: the Potency in assay [14] was > 92 µM (inactive). Besides, the Potency entry in [1], in assay [2], in assay [15], in [3], in assay [12] and in assay [5] was “inactive” throughout. For the same compound, the Potency entry in [13] and in assay [17] was “inactive” each time. In addition, the max response in [4] is -0.442% and 48.8%. The call in assay [6] and in assay [16] was inactive.

`Nc1ccc(S(=O)(=O)O)cc1`: the Potency result in assay [10], in assay [11] and in assay [13] was “inactive” in each case. Moreover, the outcome in assay [18] was inactive. Further, in assay [19], the activation is -0.239% (inactive) and 0.0399% (inactive). For the same compound, in assay [8], the max response is -1.01% (inactive) and -2.98% (inactive).

With `O=C(O)CC(C(=O)O)C(CC(=O)O)C(=O)O` (stereo not given), the Potency result in [10], in assay [1], in assay [3], in assay [12], in assay [5] and in [13] was “inactive” each time. The Potency result in assay [7] was “inactive”. In addition, the compound was called inactive in [18], in [6] and in assay [16]. In addition, the max response in assay [4] was 5.81%. The activation in assay [19] was -0.643% (inactive) and 0.457% (inactive).

As to `C=CCOC(=O)c1ccccc1C(=O)OCC=C`, in [14], the Potency is > 92 µM (inactive). In addition, in assay [3], the Potency entry is “inactive”. For the same compound, the compound was called inactive in assay [18], in [6] and in [16]. Also, the activation in [19] is -0.29% (inactive) and -0.27% (inactive). The max response in assay [8] was 16.2% (inactive) and -0.609% (inactive).

As for `C=CC(=O)OCCOCCOCCOCCOC(=O)C=C`, the Potency in assay [14] was > 92 µM (inactive); in assay [3], 20 µM (active) and 25.1 µM (active); in assay [12], 39.8 µM (active); in assay [5], 28.2 µM (active); in assay [13], 42.2 µM (active) and 37.6 µM (active). The Potency result in assay [10] and in assay [1] was “inactive” in each case. In addition, the max response in assay [4] was -103%. Also, the call in assay [16] was inactive.

`C/C=C\c1ccc(OC)cc1`: the Potency result in assay [3], in assay [5] and in [7] was “inactive” throughout. For the same compound, the outcome in assay [18], in [6] and in assay [16] was inactive. Moreover, in assay [4], the max response was -7.78%. Also, in [19], the activation is -0.604% (inactive).

Regarding `CCCCCCCCCCCCCCC1CO1` (stereo not given), in [14], the Potency was > 92 µM (inactive). For the same compound, the Potency entry in assay [10], in assay [1], in assay [15], in [12], in assay [5] and in [13] was “inactive” throughout. The max response was 14.3% in assay [4]; -0.26% (inactive) and -1.17% (inactive) in assay [8]. The call in assay [6] and in assay [16] was inactive.

As to `Cc1ccc(N)c([N+](=O)[O-])c1`, the Potency entry in assay [10], in assay [2], in assay [12] and in assay [5] was “inactive” in each case. Further, in assay [4], the max response is -16.3% and -11.9%. The compound was classed as inactive in assay [6].

`CN(C)CCCCCCN(C)C`: the Potency entry in assay [10], in [1], in assay [2], in [15], in assay [11] and in assay [12] was “inactive” throughout. Also, the Potency entry in assay [5], in assay [13] and in assay [17] was “inactive” throughout. Further, in assay [18], the result was inactive. Further, the max response is 53.3% in [4] and -4.75% (inactive) in assay [9].

Turning to `c1ccccc1`, the Potency result in [10], in assay [1], in assay [2], in [12], in assay [13] and in [7] was “inactive” throughout. In addition, the result in [18] and in [6] was inactive. In addition, in assay [19], the activation is -0.601% (inactive) [middle of 4 runs]. In assay [9], the max response is 0.515% (inactive) [middle of 4 runs].
